PubChem BioAssay (NCI)
About 79,000 compounds went through this panel and 15% of them were active in at least one assay; those are over-represented in the sample as a whole. Unmarked numbers belong to inactive results. The source made the active and inactive calls. No stated cut-off is given here; in the data, active means growth inhibition above about 70%; inactive means the rest.

Tests used:
[1] = NCI Yeast Anticancer Drug Screen. Data for the rad50 strain (AID 155);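 further: 0% = growth of vehicle-only cultures of the same strain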; conditions: S. cerevisiae rad50 strain growth inhibition; at 50.0 µM; active compounds read high
Procedure, shortened: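 Relative growth inhibition (compound vs vehicle) was measured in yeast with a defined repair-gene alteration.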

[2] = NCI Yeast Anticancer Drug Screen. Data for the mec2-1 strain (AID 157); conditions: S. cerevisiae mec2-1 strain, at 50.0 µM, active compounds read high
Procedure, shortened: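 Strain: mec2-1 (DNA repair/cell cycle alteration). Compound exposure, then growth measured; inhibition expressed relative to vehicle.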

[3] = NCI Yeast Anticancer Drug Screen. Data for the sgs1 mgt1 strain (AID 161);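 further: 0% = growth of cultures given vehicle only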; conditions: S. cerevisiae sgs1 mgt1 strain, at 50.0 µM, active compounds read high
Procedure, shortened: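 Test agents were incubated with a DNA-repair-mutant yeast strain. Growth was then read and compared against vehicle-treated controls.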

[4] = NCI Yeast Anticancer Drug Screen. Data for the cln2 rad14 strain (AID 165);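 further: 0% = growth equal to vehicle treated cultures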; conditions: S. cerevisiae cln2 rad14 strain, at 50.0 µM, active compounds read high
Procedure, shortened: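 Compounds are applied to the cln2 rad14 yeast strain, and growth is then compared with that of vehicle-treated cultures to give inhibition.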

[5] = NCI Yeast Anticancer Drug Screen. Data for the bub3 strain (AID 167); conditions: S. cerevisiae bub3 mutant strain, at 50.0 µM, active compounds read high
Procedure, shortened: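 Screening used yeast with an engineered genetic alteration affecting cell cycle control. Compound-exposed cultures were compared with vehicle cultures, and reduced growth was taken as inhibition.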

[6] = NCI Yeast Anticancer Drug Screen. Data for the mlh1 rad18 strain (AID 175); conditions: S. cerevisiae mlh1 rad18 strain growth inhibition; at 50.0 µM; active compounds read high
Procedure, shortened: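 Read-out is yeast growth inhibition, calculated against vehicle-only controls. The compound was applied to a strain engineered with DNA damage repair alterations.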

Row | Compound | growth inhibition [1] | growth inhibition [2] | growth inhibition [3] | growth inhibition [4] | growth inhibition [5] | growth inhibition [6]
1 | CCOC(=O)C1=C(c2ccccc2)OC(N)=C(C#N)C1c1ccccc1 (stereo unspecified) | -16.9% | -8.4% | -17.6% | 7.6% | 25.3% | -4.85%
2 | N#Cc1ccc(/C=C2\Cc3ccccc3C2=O)cc1 | -30.6% | -29.7% | -35% | 9.5% | -18.8% | 3.5%
3 | O=[N+]([O-])c1ccc(OCc2ccc(CBr)cc2)c(Cl)c1 | 4.1% | 29.6% | 15.4% | -13.7% | 16% | 22.5%
4 | CC1(C#N)CC/C(=C\c2ccc3c(c2)OCO3)C(=O)C1 (stereo unspecified) | 0.3% | 16.9% | 4.75% | -1.1% | -6.7% | -4.6%
5 | N=C(N)SCc1cccc(-c2nc3ccccc3c(=O)o2)c1 | 22.2% | 17.4% | 7.9% | 5.95% | 20.8% | 16.9%
6 | Cc1cc2c(=O)n(-c3ccc(F)cc3)c(C)nc2c(C(=O)O)c1C | -11.3% | -8.75% | -0.6% | 10% | -14.6% | 9.55%
7 | C/C=N/Nc1ccccc1 | 24.8% | -1.4% | 18.2% | 32.9% | 31.9% | 30%
8 | CC(=O)Oc1c(C)cc2c(c1C)C(C)(C)CN2C(=O)C(C)(C)C | 16.9% | -20.2% | 17.6% | -7.15% | -1.3% | 7.9%
9 | c1cnn(C23C4C5C6C4C2C6C53)c1 (stereo unspecified) | -24.4% | -26.6% | -18.7% | -20.5% | -32.5% | -38.6%
10 | Cc1cc(=O)[nH]n1-c1ccc([N+](=O)[O-])cc1 | 6.15% | -2.4% | 5.3% | -9.8% | -1.7% | 14.8%
11 | COC(=O)CCC1CCC(CC2CCC(CCC(=O)OC)CC2)CC1 (stereo unspecified) | -20.1% | -6.95% | -6.65% | -26% | -9.7% | -4.25%
12 | CCC(C)C(=O)/C=C/c1ccccc1 (stereo unspecified) | 14.2% | -6.15% | -2.85% | -25.3% | 21.3% | -12.1%
13 | CCC(C)OC(=O)/C=C/c1ccccc1 (stereo unspecified) | 1.35% | 3.15% | -1.8% | -0.25% | -10.2% | -10.6%
14 | CCCCCCCC(C)(O)C#CC(C)(O)CCCCCCC (stereo unspecified) | 4.35% | -4.15% | 4.85% | -20.6% | 5.05% | 13.3%
15 | Cn1c(=O)c2nc3c(=O)n(C)c(=O)n(CC(N)=O)c3nc2n(C)c1=O | 28.2% | -5.65% | 14.9% | 26.2% | 12.1% | 21.4%
16 | CCOC(=O)c1c(C)cc2ccccn12 | -11.4% | -12.4% | 0.05% | -26.7% | 8.3% | 11.2%
17 | COc1cc(C=O)ccc1OC(=O)Nc1cc(Cl)ccc1C | 6.6% | 6.7% | 10.8% | 5.75% | 13.2% | 8.85%
18 | C=CCNC(=S)/N=C\C(C(=O)OCC)=C(/O)C(=O)OCC | -18.6% | -18.4% | -16.6% | -21.7% | -8.85% | -29.8%
19 | CCCCCCCCCCCCCOCC(=O)OC | -0.75% | 20.8% | -4.9% | -29% | 12.9% | 1.6%
20 | N[C@@H](CO)[C@@H](O)c1ccc([N+](=O)[O-])cc1 | 1.5% | -7.7% | -3.9% | -38.5% | 1.5% | -4.6%
21 | CCOC(=O)C(CSC(=O)c1ccccc1)NC(=O)OCc1ccccc1 (stereo unspecified) | 40.4% | -3.35% | 21.2% | -29.6% | 2.65% | 20.1%

Row | Compound | growth inhibition [1] | growth inhibition [2] | growth inhibition [3] | growth inhibition [4] | growth inhibition [5] | growth inhibition [6]
22 | CNC(=S)NNC(=O)c1ccncc1 | 11.4% | 10.7% | 13.6% | 18.6% | -0.65% | 13.3%
23 | OCC(CO)(CO)CO | 18.9% | -0.7% | -6.8% | -16.1% | 28.8% | -5.3%
24 | O=C(Nc1nc2ccccc2[nH]1)C(F)(F)F | -6.8% | -13.4% | -3.85% | 5.55% | -2.55% | 20%
25 | O=C(CN=C(CN(c1ccccc1)c1ccccc1)Oc1c(Cl)cc(Cl)cc1Cl)n1cnc2ccccc21 | 0.9% | -9% | 35.3% | -63.4% | -46.4% | 10.4%
26 | O=C(NNS(=O)(=O)c1ccccc1)c1cccc([N+](=O)[O-])c1 | -0.95% | -18.8% | 7.25% | 8.2% | 5% | -11.4%
27 | O=Cc1ccc2ccccc2c1 | 33.5% | -12% | -7.45% | -57.5% | 16.8% | 30.8%
28 | Cc1ccccc1C(=O)NNC(=O)c1ccc2ccccc2c1 | 7.3% | -9.1% | -3.9% | 9.35% | -13.2% | -9.45%
29 | CCOC(=O)c1nc2c(Cl)c3ncccc3cc2[nH]c1=O | 20.6% | 11.1% | 20.8% | -9.7% | 16.1% | 20.4%
30 | CCOC(=O)C(Cc1ccc(N=NN(C)C)cc1)NC(=O)CC1c2ccccc2-c2ccccc21 (stereo unspecified) | 13.8% | 7.2% | 20.7% | -6.25% | 47.6% | 8.3%
31 | NC(=O)C(=O)c1ccccc1 | -6.65% | -27.1% | -2% | -3% | -19.6% | -19.7%
32 | O=c1cc(-c2ccccc2)oc2c(-c3cc(Cl)cc4c(=O)cc(-c5ccccc5)oc34)cc(Cl)cc12 | -6.65% | 23.4% | 13.7% | -3.1% | -2.2% | 79.3% (active)
33 | CCOc1ccc(NC(=O)CC2SC(N)=NC2=O)cc1 (stereo unspecified) | -15.2% | -35.5% | -1.9% | 8.5% | -2.8% | -0.6%
34 | O=c1/c(=C/c2cccc([N+](=O)[O-])c2)sc2nc3ccccc3n12 | -9.95% | -12.7% | -18.1% | -4.65% | -10.1% | -12.7%
35 | O=S(=O)(O)c1cc(O)c2c(N=Nc3c(S(=O)(=O)O)cc4cc(S(=O)(=O)O)cc(N=Nc5c(S(=O)(=O)O)cc6cc(S(=O)(=O)O)cc(O)c6c5O)c4c3O)cc(S(=O)(=O)O)cc2c1 | -4.7% | 26.6% | 5.45% | -14.8% | -7.6% | 8.5%
36 | CCCCCC(CCCC)OC(=O)Nc1ccccc1 (stereo unspecified) | -4.35% | 7.85% | 10% | -7% | -1.15% | 4.6%
37 | Cc1cc2c(cc1C)[n+](=O)c(C(=O)CC(=O)C(=O)Nc1ccccc1C(C)C)c(C)n2[O-] | -26.4% | -4.75% | -51.6% | 13.1% | -14.4% | -33.6%
38 | COS(=O)(=O)C=C(c1ccccc1)c1ccccc1 | 12.8% | -27.1% | 15.7% | -24.5% | 6.4% | -1.95%
39 | O=C(/C=N\O)c1ccccc1[N+](=O)[O-] | -5.6% | -4.85% | 7.6% | -37.5% | -1.35% | -19.1%
40 | O=C1CCSSCCC(=O)NCCCN1 | 1% | -5.3% | -24.4% | 15.2% | -24.1% | -6.3%
41 | COCCN1CC(=O)N2Cc3ccccc3CN2C(=O)C1 | -4.6% | -13.8% | -6.15% | -9.5% | -3% | -6.65%
